PubChem BioAssay (Tox21)
Values joined by “and” are separate entries in the source; they are usually repeats but may differ in a detail not shown here. Identical values can stand only once. Inconclusive results are not listed. Where a call stands in place of a potency, no number is given. A structure can be active in one record and inactive in another. Active and inactive are the calls of the source. Unless noted, the call rests on the fitted dose curve; in most records, active means well fitted curve in the direction sought with a large enough effect in the repeat runs; inconclusive means weak or mixed curves; inactive means no such curve, though single readings can be large; an effect the other way counts as inactive or inconclusive.

How the values were obtained:
[1] = qHTS RealTime-Glo MT Cell Viability Assay in HEK293 cells - 0 hour (AID 1224880); further: top concentration of the series differs between compounds; nearly all actives have a fitted effect of over 45% in size
In short: (§1)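 600 cells/well were plated with the nonlytic NanoLuc/prosubstrate reagent, pre-incubated 5 h, then given 23 nL of compound in DMSO. Incubation at 37 C for 40 h, with luminescence from viable-cell-reduced substrate read repeatedly from 0 h.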

[2] = A CellTox Green Cytotoxicity Assay to monitor cytotoxicity in HEK293 cells - 32 hour (AID 1224881); further: nearly all actives have a fitted effect of over 40% in size; further: potency means the concentration at half of the fitted maximal effect
In short: (§2)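 HEK293 cells, 600/well, were preincubated 5 hours and then exposed to compounds at 37 C for up to 40 hours. A cell-impermeant cyanine dye staining dead-cell DNA was read by fluorescence at 0, 8, 16, 24, 32 and 40 h time points.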

[3] = A CellTox Green Cytotoxicity Assay to monitor cytotoxicity in HepG2 cells - 0 hour (AID 1224882); further: nearly all actives have a fitted effect of over 35% in size
In short: (§3)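 HepG2 cells, 600/well, preincubated 5 h with CellTox Green dye, then exposed to Tox21 compounds in DMSO at 37 C for up to 40 h. Dead-cell DNA fluorescence read at the indicated time point.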

[4] = A CellTox Green Cytotoxicity Assay to monitor cytotoxicity in HEK293 cells - 8 hour (AID 1224884); further: nearly all actives have a fitted effect of over 35% in size; further: potency means the concentration at half of the fitted maximal effect
In short: as §2

[5] = qHTS RealTime-Glo MT Cell Viability Assay in HEK293 cells - 24 hour (AID 1224886); further: nearly all actives have a fitted effect of over 50% in size; further: potency means the concentration at half of the fitted maximal effect
In short: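 Luminescence generated by NanoLuc from substrate produced by living HEK293 cells served as the viability signal. Each value reflects the reading at its stated time point during continuous 40 h compound exposure at 37 C.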

[6] = qHTS RealTime-Glo MT Cell Viability Assay in HEK293 cells - 8 hour (AID 1224887); further: nearly all actives have a fitted effect of over 50% in size; further: potency means the concentration at half of the fitted maximal effect
In short: as §1

[7] = qHTS RealTime-Glo MT Cell Viability Assay in HepG2 cells - 0 hour (AID 1224889); further: nearly all actives have a fitted effect of over 50% in size
In short: (§4)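 Tox21 10K library screened in qHTS format on HepG2 cells carrying RealTime-Glo reagents. Compounds were added after a 5 h preincubation, and the luminescent signal from continuous culture was measured repeatedly during 40 h treatment.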

[8] = A CellTox Green Cytotoxicity Assay to monitor cytotoxicity in HepG2 cells - 8 hour (AID 1224890); further: nearly all actives have a fitted effect of over 45% in size; further: potency means the concentration at half of the fitted maximal effect
In short: as §3

[9] = qHTS assay to identify small molecule antagonists of the estrogen receptor alpha (ER-alpha) signaling pathway using the BG1 cell line in the presence of 0.1 nM 17-beta-estradiol - cell viability counter screen (AID 1259241); further: nearly all actives have a fitted effect of over 40% in size; further: potency means the concentration at half of the fitted maximal effect
In short: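 CellTiter-Fluor read (30 min, 37C) on ER-alpha/ERE-luc VM7Luc4E2 cells; 22 hr compound treatment; agonist 0.1 nM E2 final; same-well multiplex.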

[10] = qHTS assay to identify small molecule antagonists of the androgen receptor (AR) signaling pathway using the MDA cell line in the presence of 0.5 nM R1881 - cell viability counter screen (AID 1259242); further: nearly all actives have a fitted effect of over 45% in size; further: potency means the concentration at half of the fitted maximal effect
In short: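 MDA-kb2 cells (MMTV-luciferase, AR/GR responsive) were treated with compounds plus 0.5 nM R1881 (final) for 16 hr at 37C, 0% CO2. Viability was then read in the same wells as live-cell protease fluorescence (CellTiter-Fluor, 30 min).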

[11] = molecular target: Androgen receptor (Homo sapiens) (UniProt P10275); test: qHTS assay to identify small molecule antagonists of the androgen receptor (AR) signaling pathway using the MDA cell line in the presence of 0.5 nM R1881 (AID 1259243); further: nearly all actives have a fitted effect of over 50% in size; further: potency means the concentration at half of the fitted maximal effect
In short: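 MDA-kb2 cells (MMTV-luciferase, responsive to AR and GR) at 3,000/well, rested 5 h at 37C, 0% CO2, then given compounds plus 0.5 nM R1881 (final) for 16 hr. Luciferase read with ONE-Glo after 30 min at room temperature.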

[12] = molecular target: Estrogen receptor (Homo sapiens) (UniProt P03372); test: qHTS assay to identify small molecule antagonists of the estrogen receptor alpha (ER-alpha) signaling pathway using the BG1 cell line in the presence of 0.1 nM 17-beta-estradiol (AID 1259244); further: nearly all actives have a fitted effect of over 50% in size; further: potency means the concentration at half of the fitted maximal effect
In short: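 VM7Luc4E2 cells (endogenous full-length ER-alpha, 4×ERE-luciferase), kept 5 days in phenol red-free, charcoal-stripped FBS medium; 4,000 cells/well. Compounds added with 0.1 nM (final) 17beta-estradiol, 22 hr at 37C; luminescence read with ONE-Glo after 30 min.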

[13] = qHTS assay to identify small molecule HDAC inhibitors (AID 1259364); further: nearly all actives have a fitted effect of over 45% in size; further: potency means the concentration at half of the fitted maximal effect
In short: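 Wild-type HCT-116 cells, plated overnight at 37 C, exposed to compounds 2 hr at 37 C; luminogenic HDAC-Glo substrate then added 30 min at room temperature. Luminescence reports relative endogenous class I/II HDAC activity.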

[14] = qHTS assay to identify small molecule HDAC inhibitors - cell viability counter screen (AID 1259365)
In short: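 To flag cytotoxic hits, 1,500 wild-type HCT-116 cells per well, plated the day before, receive test compounds for 2hr at 37 C before CellTiter-Glo reagent and a luminescence read.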

[15] = qHTS assay to identify small molecule agonists of the sonic hedgehog signaling (Shh) pathway - cell viability counter screen (AID 1259366); further: nearly all actives have a fitted effect of over 50% in size; further: potency means the concentration at half of the fitted maximal effect
In short: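 Fluorescence from CellTiter-Fluor reports live cells in this counter screen. NIH/3T3-derived Gli1-Luc reporter cells receive test compounds for 24hr at 37C; reagent goes in at 23hr.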

[16] = qHTS assay to identify small molecule antagonists of the sonic hedgehog signaling (Shh) pathway - cell viability counter screen (AID 1259367); further: nearly all actives have a fitted effect of over 55% in size; further: potency means the concentration at half of the fitted maximal effect
In short: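 Seed 3T3 Gli1-Luc cells at 2,000 per well; incubate 4 hr; add compound in DMSO, then conditioned medium; incubate at 37C with 5% CO2; add CellTiter-Fluor after 23 hr; read fluorescence 1 hr later.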

[17] = qHTS assay to identify small molecule agonists of the sonic hedgehog signaling (Shh) pathway (AID 1259368; calls by dose curve;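 further: NIH/3T3-derived 3T3Gli1-Luc cells carrying a stable Gli1-driven firefly luciferase reporter; series mostly up to about 92 µM; nearly all actives have a fitted effect of over 15% in size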)
In short: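 NIH/3T3-derived 3T3Gli1-Luc cells with stably integrated Gli1-driven firefly luciferase, 2,000 cells/well, compounds added after 4 hr. Incubated 24 hr at 37C, 5% CO2; luminescence read after 30 min with luciferase reagent at room temperature.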

[18] = qHTS RealTime-Glo MT Cell Viability Assay in HepG2 cells - 16 hour (AID 1224885); further: nearly all actives have a fitted effect of over 50% in size; further: potency means the concentration at half of the fitted maximal effect
In short: as §4

[19] = A CellTox Green Cytotoxicity Assay to monitor cytotoxicity in HEK293 cells - 16 hour (AID 1224888); further: nearly all actives have a fitted effect of over 35% in size
In short: as §2

[20] = A CellTox Green Cytotoxicity Assay to monitor cytotoxicity in HepG2 cells - 32 hour (AID 1224883); further: nearly all actives have a fitted effect of over 50% in size; further: potency means the concentration at half of the fitted maximal effect
In short: as §3

Androgen receptor (Homo sapiens), sequence (P10275 whole entry, looked up): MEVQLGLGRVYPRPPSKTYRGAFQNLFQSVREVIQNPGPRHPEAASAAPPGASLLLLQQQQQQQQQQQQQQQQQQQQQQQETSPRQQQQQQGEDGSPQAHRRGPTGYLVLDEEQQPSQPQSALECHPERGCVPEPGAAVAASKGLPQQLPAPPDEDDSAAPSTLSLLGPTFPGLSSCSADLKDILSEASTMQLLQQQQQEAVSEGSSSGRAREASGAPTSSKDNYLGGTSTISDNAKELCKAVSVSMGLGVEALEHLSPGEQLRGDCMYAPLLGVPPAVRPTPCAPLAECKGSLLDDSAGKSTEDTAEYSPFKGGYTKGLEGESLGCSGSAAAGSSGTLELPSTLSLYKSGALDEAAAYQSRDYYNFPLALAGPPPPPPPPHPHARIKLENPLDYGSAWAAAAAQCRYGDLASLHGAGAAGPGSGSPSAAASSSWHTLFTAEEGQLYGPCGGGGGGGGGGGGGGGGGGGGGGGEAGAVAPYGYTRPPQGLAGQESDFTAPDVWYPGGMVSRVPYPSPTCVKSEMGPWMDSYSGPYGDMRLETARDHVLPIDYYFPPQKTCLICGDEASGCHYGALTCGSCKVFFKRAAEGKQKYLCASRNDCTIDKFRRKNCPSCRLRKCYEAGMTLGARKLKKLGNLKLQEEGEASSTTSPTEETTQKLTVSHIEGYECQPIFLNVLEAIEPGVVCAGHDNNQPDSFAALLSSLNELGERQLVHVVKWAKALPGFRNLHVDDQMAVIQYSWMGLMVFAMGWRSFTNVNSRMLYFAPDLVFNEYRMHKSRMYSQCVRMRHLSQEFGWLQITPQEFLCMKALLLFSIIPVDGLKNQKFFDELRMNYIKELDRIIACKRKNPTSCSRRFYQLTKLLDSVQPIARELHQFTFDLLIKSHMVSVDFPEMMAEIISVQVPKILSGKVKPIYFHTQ
Estrogen receptor (Homo sapiens), sequence (P03372 whole entry, looked up): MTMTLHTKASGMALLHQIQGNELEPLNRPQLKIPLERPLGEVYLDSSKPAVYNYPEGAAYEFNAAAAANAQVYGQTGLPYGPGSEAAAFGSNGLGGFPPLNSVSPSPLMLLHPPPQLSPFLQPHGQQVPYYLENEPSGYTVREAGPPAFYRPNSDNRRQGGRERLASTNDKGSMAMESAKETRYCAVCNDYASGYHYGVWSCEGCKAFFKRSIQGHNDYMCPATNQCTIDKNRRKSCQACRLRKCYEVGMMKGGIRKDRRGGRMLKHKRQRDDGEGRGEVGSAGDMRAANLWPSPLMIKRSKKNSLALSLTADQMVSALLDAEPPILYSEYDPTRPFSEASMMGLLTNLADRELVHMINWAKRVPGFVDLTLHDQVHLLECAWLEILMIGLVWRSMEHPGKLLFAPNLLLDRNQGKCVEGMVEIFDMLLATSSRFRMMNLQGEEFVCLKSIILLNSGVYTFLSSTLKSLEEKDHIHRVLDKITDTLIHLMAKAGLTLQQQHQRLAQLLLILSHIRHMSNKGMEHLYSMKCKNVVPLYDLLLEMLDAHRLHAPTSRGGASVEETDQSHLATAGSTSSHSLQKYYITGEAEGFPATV

| SMILES | Potency [1] | Potency [2] | Potency [3] | Potency [4] | Potency [5] | Potency [6] | Potency [7] | Potency [8] | Potency [9] | Potency [10] | Potency [11] | Potency [12] | Potency [13] | outcome [14] | Potency [15] | Potency [16] | Potency [17] | Potency [18] | Potency [19] | Potency [20] |
| --- | --- | --- | --- | --- | --- | --- | --- | --- | --- | --- | --- | --- | --- | --- | --- | --- | --- | --- | --- | --- |
| c1cc(OCC2CO2)ccc1Cc1ccc(OCC2CO2)cc1 (stereo not given) | inactive | inactive | inactive | inactive | inactive | inactive | inactive | inactive | inactive | inactive | inactive | inactive | inactive | inactive | 27.3 µM (active) | 61.1 µM (active) | inactive |  |  |  |
| CCN(N=O)C(N)=O | inactive | inactive | inactive | inactive | inactive | inactive | inactive | inactive | inactive | inactive |  | inactive | inactive | inactive | inactive | inactive | inactive | inactive |  |  |
| CCC(C)(c1ccc(O)cc1)c1ccc(O)cc1 | inactive | inactive | inactive | inactive |  | inactive |  | inactive | inactive | inactive |  |  | inactive | inactive | inactive | inactive | inactive | inactive |  |  |
| OCC(O)CO | inactive | inactive | inactive | inactive | inactive | inactive |  | inactive | inactive | inactive |  | inactive | inactive | inactive | inactive | inactive | inactive | inactive | inactive |  |
| Nc1ccc(-c2ccc(N)c(N)c2)cc1N | inactive | inactive | inactive | inactive | inactive | inactive | inactive | inactive | inactive | inactive |  |  | 54.3 µM (active) | inactive |  | inactive | inactive | inactive | inactive |  |
| C[C@]12CCC(=O)C[C@@H]1CC[C@@H]1[C@@H]2CC[C@]2(C)[C@@H](O)CC[C@@H]12 | inactive | 38.4 µM (active) and inactive | inactive | inactive | 21.6 µM (active) | inactive |  | inactive | inactive | inactive |  |  | inactive | inactive | inactive | inactive | inactive | inactive | inactive |  |
| CCCCC(CC)COC(=O)Cl (stereo not given) | inactive | inactive | inactive | inactive | inactive | inactive |  | inactive and 38.9 µM (active) | inactive | inactive |  | inactive | inactive | inactive | inactive | inactive | inactive |  | inactive |  |
| Cc1ccc2c(c1N)C(=O)c1ccccc1C2=O | inactive | inactive | inactive | inactive | 9.67 µM (active) and 7.76 µM (active) | 7.68 µM (active) and 6.92 µM (active) | inactive | inactive |  | inactive |  | inactive | 7.61 µM (active) and 9.69 µM (active) | inactive |  |  | inactive | inactive | inactive |  |
| ClC1C(Cl)C(Cl)C(Cl)C(Cl)C1Cl (stereo not given) | inactive |  | inactive | inactive and 43.6 µM (active) | inactive and 49 µM (active) | inactive and 49 µM (active) | inactive | inactive | inactive | inactive |  |  | inactive | inactive | inactive | inactive | inactive |  |  | inactive and 43.6 µM (active) |
| C=C(C)C(=O)OCC1CO1 (stereo not given) | inactive | inactive | inactive | inactive | inactive | inactive |  | inactive | inactive | inactive |  | inactive | inactive | inactive | inactive | inactive | inactive |  | inactive |  |
| c1ccc(-c2cccc(-c3ccccc3)c2)cc1 | inactive | inactive | inactive | inactive | inactive | inactive |  | inactive | inactive | inactive |  | inactive | inactive | inactive | inactive | inactive | inactive | inactive | inactive |  |
| O=[N+]([O-])c1ccc(O)c([N+](=O)[O-])c1 | inactive |  | inactive | inactive | inactive | inactive | inactive | inactive | 30.8 µM (active) and 27.3 µM (active) | 24.4 µM (active) and 27.3 µM (active) | 30.8 µM (active) and 54.5 µM (active) | 48.8 µM (active) and 48.6 µM (active) |  | inactive |  | 48.8 µM (active) | inactive | inactive |  |  |
| CCCCCc1cc(O)cc(O)c1 | inactive | inactive | inactive | inactive | 38.9 µM (active) | 24.5 µM (active) | inactive | inactive and 38.9 µM (active) | inactive | inactive |  |  |  | inactive | inactive and 30.6 µM (active) | 30.6 µM (active) | inactive | inactive and 43.6 µM (active) | inactive |  |
| CCCCNC(=O)n1c(NC(=O)OC)nc2ccccc21 | inactive | inactive | inactive | inactive | inactive | inactive | inactive | inactive | inactive | inactive | inactive | inactive | 21.6 µM (active) and 19.3 µM (active) | inactive | inactive | 60.8 µM (active) and inactive | inactive |  | inactive |  |
